The values below come from PubChem BioAssay (Tox21).

Experiment [1] is described as follows: qHTS assay to identify small molecule antagonists of the retinoid acid receptor (RAR) signaling pathway - cell viability counter screen (AID 1159551). Further: nearly all actives have a fitted effect of over 35% in size. The essentials: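 Cytotoxicity counter screen: ATP content quantified by CellTiter-Glo luminescence in C3RL4 cells treated 6 hr at 37 C with compound and retinol (1 uM final). Cells plated at 1,000/well and cultured overnight before dosing.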
(qHTS replaces the single test concentration by a dilution series.)

A short description of experiment [2]: qHTS assay to identify small molecule antagonists of the retinoic acid receptor (RAR) signaling pathway (AID 1159552; further: nearly all actives have a fitted effect of over 50% in size; further: potency means the concentration at half of the fitted maximal effect). The essentials:
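Luminescent RARE reporter read-out in C3RL4 cells: 6 hr co-treatment at 37 C of test compounds with retinol at 1 uM final. Cells plated overnight beforehand; luciferase reagent incubated 30 min at room temperature before reading.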

The target of experiment [3] is Luciferin 4-monooxygenase (Photinus pyralis) (UniProt P08659). The experiment in a line: qHTS assay to identify small molecule inhibitors of firefly luciferase (AID 1224835). Further: nearly all actives have a fitted effect of over 25% in size. Further: potency means the concentration at half of the fitted maximal effect. The procedure, abridged:
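Inhibition of purified Photinus luciferase is measured by luminescence. Substrate levels (D-luciferin, ATP) sit at their KM values. Each compound is tested in a concentration series.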

Experiment [4] is described as follows: qHTS assay to identify small molecule agonists of the constitutive androstane receptor (CAR) signaling pathway - cell viability counter screen (AID 1224836). Further: series mostly up to about 92 µM; nearly all actives have a fitted effect of over 45% in size. The essentials: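 Cell viability multiplexed with the CAR agonist screen: CellTiter-Fluor fluorescence after 23 hr at 37 C. HepG2-CYP2B6-hCAR cells got compounds at 15 concentrations with PK11195 at 0.75 uM final.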

Experiment [5] is described as follows: qHTS assay to identify small molecule antagonists of the constitutive androstane receptor (CAR) signaling pathway - cell viability counter screen (AID 1224837). Further: series mostly up to about 92 µM; nearly all actives have a fitted effect of over 45% in size. The essentials: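 Cytotoxicity counter-screen: CellTiter-Fluor fluorescence after 23 h compound exposure (15-point qHTS) in double-stable HepG2-CYP2B6-hCAR cells, with 50 nM CITCO added.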
Experiment [6] in a line: qHTS assay to identify small molecule agonists of the estrogen related receptor signaling pathway with the pleiotropic PPARgamma coactivator (PGC) from Tox21 10K library (AID 1224842). Further: nearly all actives have a fitted effect of over 15% in size. The procedure, abridged:
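Luminescence from One-Glo (30 min, room temperature) measured after PGC/ERR cells had 18 h at 37 C with pinned compound (23 nL in DMSO). Cells had been seeded at 2,000 per well and pre-incubated 6 h.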

A short description of experiment [7]: qHTS assay to identify small molecule agonists of the RXR signaling pathway - cell viability counter screen (AID 1159529). Further: nearly all actives have a fitted effect of over 50% in size. Further: potency means the concentration at half of the fitted maximal effect. The essentials: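 CellTiter-Glo luminescence gave viability in the wells also read for beta-lactamase. Cells (RXR-alpha-UAS-bla HEK 293T, 2% charcoal-stripped FBS medium) had 5 hr plating, then 16 hr compound exposure at 37 C; tetraoctyl ammonium bromide served as positive control.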

Experiment [8] in a line: qHTS assay to identify small molecule antagonists of the estrogen related receptor (ERR) signaling pathway from Tox21 library - cell viability counter screen (AID 1224834). Further: nearly all actives have a fitted effect of over 30% in size. Further: potency means the concentration at half of the fitted maximal effect. The procedure, abridged:
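CellTiter-Fluor fluorescence, read after 30 min at 37 C, measures viability of ERR cells. Cells plated at 2,000/well and incubated 6 h before pin-tool compound addition, then exposed 17.5 hours at 37 C.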

In experiment [9] the target is Nuclear receptor subfamily 1 group I member 3 (Homo sapiens) (UniProt Q14994). The experiment in a line: qHTS assay to identify small molecule antagonists of the constitutive androstane receptor (CAR) signaling pathway (AID 1224838).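 Further: HepG2 cells stably expressing hCAR with CYP2B6 luciferase reporter stimulated by CITCO; nearly all actives have a fitted effect of over 40% in size.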 The essentials: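 Antagonism measured as luciferase signal (ONE-Glo, 30 min, room temperature) in CAR-stimulated cells: HepG2-CYP2B6-hCAR double-stable line exposed 24 hr at 37 C to compound in a 15-point series plus 50 nM CITCO.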

For experiment [10] the target is unchanged. The experiment in a line: qHTS assay to identify small molecule agonists of the constitutive androstane receptor (CAR) signaling pathway (AID 1224839). Further: nearly all actives have a fitted effect of over 15% in size. Further: potency means the concentration at half of the fitted maximal effect. The procedure, abridged:
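Luminescent ONE-Glo read-out after 24 hr, 37 C exposure of double-stable HepG2-CYP2B6-hCAR reporter cells to a 15-point compound series, in the presence of 0.75 uM PK11195 (final).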

Experiment [11] is described as follows: qHTS assay to identify small molecule antagonists of the estrogen related receptor signaling pathway with the pleiotropic PPARgamma coactivator (PGC) from Tox21 10K library - cell viability counter screen (AID 1224840; active means well fitted cell-killing curve with a large enough effect in the repeat runs, not every such curve was filed as active; further: nearly all actives have a fitted effect of over 40% in size). The essentials: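 Counter-screen for cytotoxicity: after 17.5 h compound exposure at 37 C, CellTiter-Fluor reagent added to PGC/ERR cells for 30 min and fluorescence read. Cells were seeded at 2,000 per well 6 h before dosing.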

A short description of experiment [12]: qHTS assay to identify small molecule agonists of the retinoic acid receptor (RAR) signaling pathway (AID 1159553). The procedure, abridged:
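Luminescence was measured 30 min after luciferase reagent addition at room temperature. Before that, C3RL4 reporter cells (1,000 per well, plated overnight) were treated with compound for 6 hr at 37 C and 5% CO2.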

Experiment [13] in a line: qHTS assay to identify small molecule antagonists of the estrogen related receptor signaling pathway with the pleiotropic PPARgamma coactivator (PGC) from Tox21 10K library (AID 1224841; call rule not given here; further: series mostly up to about 92 µM; actives are mostly falling curves and most rising ones were filed inactive; nearly all actives have a fitted effect of over 50% in size). The procedure, abridged: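 Luminescence (One-Glo, 30 min at room temperature) after 18 h compound treatment at 37 C of PGC/ERR reporter cells plated at 2,000 cells/well and settled 6 h beforehand.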

Results filed as inconclusive are left out. The source made the active and inactive calls. Unless noted, the call rests on the fitted dose curve; in most records, active means well fitted curve in the direction sought with a large enough effect in the repeat runs; inconclusive means weak or mixed curves; inactive means no such curve, though single readings can be large; an effect the other way counts as inactive or inconclusive.

Chain of Luciferin 4-monooxygenase (Photinus pyralis) (P08659 whole entry, looked up): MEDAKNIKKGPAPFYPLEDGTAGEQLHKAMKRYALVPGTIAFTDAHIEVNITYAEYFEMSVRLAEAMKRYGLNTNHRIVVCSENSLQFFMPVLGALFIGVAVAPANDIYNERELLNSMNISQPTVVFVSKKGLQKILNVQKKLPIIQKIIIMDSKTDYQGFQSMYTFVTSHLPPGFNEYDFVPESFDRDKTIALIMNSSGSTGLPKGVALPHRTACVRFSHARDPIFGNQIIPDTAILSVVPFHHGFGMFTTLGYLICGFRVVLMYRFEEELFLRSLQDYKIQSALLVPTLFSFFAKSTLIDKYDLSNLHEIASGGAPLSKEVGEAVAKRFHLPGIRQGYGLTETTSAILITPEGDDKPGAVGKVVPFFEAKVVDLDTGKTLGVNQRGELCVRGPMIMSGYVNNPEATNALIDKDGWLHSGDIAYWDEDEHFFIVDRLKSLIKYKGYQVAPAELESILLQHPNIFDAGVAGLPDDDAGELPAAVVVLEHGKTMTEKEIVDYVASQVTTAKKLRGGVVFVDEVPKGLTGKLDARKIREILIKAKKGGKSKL
Chain of Nuclear receptor subfamily 1 group I member 3 (Homo sapiens) (Q14994 whole entry, looked up): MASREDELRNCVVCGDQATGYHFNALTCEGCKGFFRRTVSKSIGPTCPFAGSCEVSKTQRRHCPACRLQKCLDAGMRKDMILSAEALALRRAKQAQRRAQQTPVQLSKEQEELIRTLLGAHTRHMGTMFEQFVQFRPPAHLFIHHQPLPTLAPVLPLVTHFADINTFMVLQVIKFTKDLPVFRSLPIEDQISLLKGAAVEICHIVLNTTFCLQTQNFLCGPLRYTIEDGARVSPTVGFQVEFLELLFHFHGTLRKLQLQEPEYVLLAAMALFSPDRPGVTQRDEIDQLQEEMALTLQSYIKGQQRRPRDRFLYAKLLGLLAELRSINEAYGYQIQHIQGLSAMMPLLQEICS

With `CC/C=C\C/C=C\C/C=C\CCCCCCCC(=O)OCC`, the Potency entry in experiment [1], in experiment [2], in experiment [3], in [4], in [5] and in experiment [6] was “inactive” each time.
On to `OCC(CO)n1cnc(-c2ccc(F)cc2)c1-c1ccnc(Oc2ccccc2)n1`, for which the Potency entry in experiment [7], in [1], in experiment [8], in [3], in experiment [4] and in experiment [5] was “inactive” each time. In addition, the Potency result in experiment [9], in experiment [10], in experiment [11] and in [6] was “inactive” each time.
Regarding `O=C1NC(=O)c2cccc3cccc1c23`, the Potency entry in [1], in [2], in experiment [12], in experiment [8], in experiment [3] and in experiment [4] was “inactive” each time. In addition, the Potency entry in experiment [5], in [9] and in experiment [11] was “inactive” each time.
Turning to `O=[N+]([O-])C1(Br)COCOC1`, the Potency in experiment [2] was 43.3 µM (active); in experiment [3] it was 25.2 µM (active). In addition, the Potency result in [5], in experiment [10], in experiment [13] and in experiment [6] was “inactive” throughout.
As for `CNS(=O)(=O)c1cc(C(=O)N2CCC(CCN3C4CCC3CC(n3c(C)nc5ccccc53)C4)(c3cccc(F)c3)CC2)c(Cl)cc1F` (stereo unspecified), the figures for the Potency in experiment [7] and in [8] were 6.16 µM (active) and 13.7 µM (active), respectively. Moreover, the Potency entry in experiment [1], in [3] and in experiment [5] was “inactive” throughout.
On to `CC(C)(O)c1coc(S(=O)(=O)NC(=O)Nc2c3c(cc4c2CCC4)CCC3)c1`, for which the Potency entry in experiment [1], in experiment [2], in [8], in experiment [3], in [4] and in experiment [5] was “inactive” each time. For the same compound, the Potency result in experiment [9], in experiment [10] and in experiment [11] was “inactive” each time.
On to `Nc1ccc(NC(=O)c2ccc(N)cc2)cc1`, for which the Potency entry in experiment [1], in experiment [2], in [8], in [4], in experiment [5] and in [9] was “inactive” throughout. The Potency result in experiment [11], in [13] and in experiment [6] was “inactive” in each case. Moreover, the Potency in experiment [3] was 40 µM (active).
As for `CCCc1nc2c(C)cc(-c3nc4ccccc4n3C)cc2n1Cc1ccc(-c2ccccc2C(=O)O)cc1`, the Potency entry in [1], in [2], in experiment [12], in [4], in experiment [5] and in experiment [9] was “inactive” in each case. In experiment [11], the Potency entry is “inactive”. The Potency in experiment [3] was 13.8 µM (active).
Take `CC(C)C(=O)OCCOc1ccccc1`: the Potency entry in experiment [1], in experiment [2], in experiment [12], in experiment [8], in experiment [3] and in [4] was “inactive” throughout. For the same compound, the Potency entry in experiment [5], in experiment [9] and in experiment [10] was “inactive” each time.
Regarding `COc1cc(C(C)=O)ccc1OCCCN1CCC(c2noc3cc(F)ccc23)CC1`, the Potency entry in experiment [7], in experiment [1], in [5], in experiment [9], in experiment [10] and in [11] was “inactive” throughout.
For `CCCCCCCC/C=C\CCCCCCCC(=O)OCCO`, the Potency result in experiment [1], in experiment [12], in [8], in experiment [3], in experiment [5] and in experiment [11] was “inactive” throughout.
For `CCN(CC)CCOc1ccccc1C(=O)CCc1ccccc1`, the Potency result in experiment [1], in [2], in experiment [12], in experiment [3], in experiment [4] and in experiment [9] was “inactive” each time. Further, the Potency entry in [13] and in [6] was “inactive” each time. Moreover, the Potency in [10] was 26.6 µM (active).
As for `CC[C@H]1OC(=O)[C@H](C)[C@@H](O[C@H]2C[C@@](C)(OC)[C@@H](O)[C@H](C)O2)[C@H](C)[C@@H](O[C@@H]2O[C@H](C)C[C@H](N(C)C)[C@H]2O)[C@](C)(O)C[C@@H](C)CN(C)[C@H](C)[C@@H](O)[C@]1(C)O`, the Potency result in experiment [1], in experiment [12], in [8], in [3], in experiment [4] and in [5] was “inactive” each time. Besides, the Potency result in experiment [9] and in experiment [11] was “inactive” throughout.
